Each structure is given as a SMILES string. Inconclusive results are not listed. Where a call stands in place of a potency, no number is given. Calls of active or inactive are those of the source. The call rests on the fitted dose curve; in most records, active means well fitted activation curve with a large enough effect in the repeat runs; inconclusive means weak or mixed curves; inactive means flat fitted curve, though single readings scatter.

A short description of the assay: A CellTox Green Cytotoxicity Assay to monitor cytotoxicity in HEK293 cells - 16 hour (AID 1224888). Further: nearly all actives have a fitted effect of over 35% in size. To be noted: CellTox Green fluorescence; series mostly up to 76.8 µM. The text has this: National Center for Advancing Translational Sciences [NCATS]
NIH Chemical Genomics Center [NCGC]
U.S. Environmental Protection Agency [EPA]
National Institutes of Environmental Health Sciences [NIEHS]
National Toxicology Program [NTP]
Cell-based models are critical for drug discovery. Determining the natural cytotoxic effects resulting from test compounds is an essential research activity. A CellTox Green Cytotoxicity Assay to monitor cytotoxicity in real time of continues cell culture during 40 hours of the compound treatment was used to screen Tox21 10K library compounds in Hek293 cells. CellTox Green Cytotoxicity Assay is a nonlytic, homogeneous, biofluorescent method to measure cytotoxicity in cell culture after experimental manipulation. The assay system uses a proprietary asymmetric cyanine dye that is excluded from viable cells but preferentially stains the dead cell's DNA. […] Viable cells produce no appreciable increases in fluorescence. Therefore, the fluorescence signal produced by the binding interaction with dead cell DNA is proportional to cytotoxicity.
The mixture of Hek293 cell suspension and reagents were dispensed at 600cells/6 ul/well in 1536-well tissue culture treated black solid bottom plates using a Multidrop dispenser. After the assay plates were incubated at a 37 C/5% CO2 incubator for 5 hours, 23 nL of compounds dissolved in DMSO, positive and negative controls was transferred to the assay plate by a pintool work station. The plates were incubated at 37 C for 40 hours. The fluorescence intensity were measured at 0h, 8h, 16h, 24h, 32h and 40h time points using ViewLux plate reader during compound treatment.
Regarding `Oc1ccc(Cc2ccccc2O)cc1`, the Potency entry was “inactive”.

For `C[n+]1ccn(CCO)c1`, the Potency result was “inactive”.

As to `CCCOC(=O)NCCCN(C)C`, the Potency entry was “inactive”.

Take `CCc1cccc(O)c1`: the Potency entry was “inactive”.

Regarding `CN1Cc2c(N)cccc2C(c2ccccc2)C1` (stereo not given), the Potency result was “inactive”.

Take `CCCCCNCCCCC`: the Potency entry is “inactive”.

Regarding `CC(=O)OC[C@H]1O[C@@](COC(C)=O)(O[C@H]2O[C@H](COC(C)=O)[C@@H](OC(C)=O)[C@H](OC(C)=O)[C@H]2OC(C)=O)[C@@H](OC(C)=O)[C@@H]1OC(C)=O`, the Potency entry is “inactive”.

For `O=c1c(O)c(-c2ccc(O)c(O)c2)oc2cc(O)cc(O)c12`, the Potency result is “inactive”.

Take `CCOC(=O)c1ccc(O)cc1`: the Potency entry was “inactive”.

`Cc1ccncc1`: the Potency result is “inactive”.

For `Cc1ccccc1Cl`, the Potency entry was “inactive”.

With `O=[N+]([O-])c1cc(C(F)(F)F)ccc1Cl`, the Potency entry was “inactive”.

With `NC1CCCCC1N` (stereo not given), the Potency result is “inactive”.

For `Nc1cccc(N)n1`, the Potency result is “inactive”.

Regarding `COc1ccc([C@@H]2CC(=O)c3c(O)cc(O[C@@H]4O[C@H](CO[C@@H]5O[C@@H](C)[C@H](O)[C@@H](O)[C@H]5O)[C@@H](O)[C@H](O)[C@H]4O)cc3O2)cc1OC`, the Potency result was “inactive”.

Take `CC1=CC(=O)CC(C)(C)C1`: the Potency entry was “inactive”.

On to `CC(=O)C(C)C`, for which the Potency result is “inactive”.

For the molecule `OCCOCCOCCOCCOCCO`, the Potency result was “inactive”.

Consider `NC(N)=S`, for which the Potency result was “inactive”.

`Cc1ccc(Cl)cc1`: the Potency result is “inactive”.

For `OB(O)O`, the Potency result is “inactive”.

Take `Cc1cc(C)cc(O)c1`: the Potency entry is “inactive”.

On to `N[C@@H](Cc1cc(I)c(Oc2ccc(O)c(I)c2)c(I)c1)C(=O)O`, for which the Potency result is “inactive”.

With `OCC(O)CS` (stereo not given), the Potency entry was “inactive”.

As to `CC(=O)Nc1ccc(CC(=O)O)cc1`, the Potency entry was “inactive”.

For `CCCCCCC(=O)O`, the Potency entry was “inactive”.

Take `CC1(C)[C@@H](O[C@H]2O[C@H](C(=O)O)[C@@H](O)[C@H](O)[C@H]2O[C@@H]2O[C@H](C(=O)O)[C@@H](O)[C@H](O)[C@H]2O)CC[C@]2(C)[C@H]3C(=O)C=C4[C@@H]5C[C@@](C)(C(=O)O)CC[C@]5(C)CC[C@@]4(C)[C@]3(C)CC[C@@H]12`: the Potency entry is “inactive”.

Consider `CC(O)CNCC(C)O` (stereo not given), for which the Potency entry is “inactive”.

Regarding `Cc1cc(CC(=O)O)n(C)c1C(=O)c1ccc(Cl)cc1`, the Potency result was “inactive”.

Turning to `CCCN(CCC)C(=O)SCC`, the Potency entry is “inactive”.

Take `CCCCCCCC(=O)O`: the Potency result was “inactive”.

For the molecule `CCCCCC(C)=O`, the Potency result is “inactive”.

With `CCc1cccc(CC)c1N`, the Potency result was “inactive”.

Regarding `Nc1nc(N)c2nc(-c3ccccc3)c(N)nc2n1`, the Potency entry is “inactive”.

As for `COc1c(Cl)ccc(Cl)c1C(=O)O`, the Potency entry was “inactive”.

As for `NCCNCCNCCN`, the Potency result is “inactive”.

In the case of `O=c1n(CCCN2CCN(c3cccc(Cl)c3)CC2)nc2ccccn12`, the Potency entry was “inactive”.

For `CC/C=C(\C(=O)N[C@@H]1C(=O)N2C(C(=O)OCOC(=O)C(C)(C)C)=C(COC(N)=O)CS[C@H]12)c1csc(N)n1`, the Potency result is “inactive”.

Take `C=CC(=O)NCOCCCC`: the Potency result was “inactive”.

For the molecule `CCOC(=O)CC(=O)OCC`, the Potency result is “inactive”.

Values taken from PubChem BioAssay (Tox21).
